Of roughly 8,800 targets only a part is listed; those with a hit were picked by preference. About 0.5% of all pairs of compound and target were hits. Unmarked numbers belong to inactive results.
compound: Cn1cncc1[C@@](N)(c1ccc(Cl)cc1)c1ccc2c(c1)c(-c1cccc(Cl)c1)cc(=O)n2C [tipifarnib]; assay: log2 fold change, soluble protein after heating vs DMSO (PISA); higher = thermal stabilisation; K562 lysate, 10 uM; active = over 0.2 and 3.5 SD of the protein, either way, in both replicates (recomputed)
How it was run: (§1)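 Following dounce homogenisation of K562 pellets in PBS pH 7.4 with 1 mM MgCl2, crude extract at 1 mg/mL protein was incubated for 30 min with 10 μM compound. Aliquots were then heated for 3 min over 48°C-58°C and pooled, NP-40 was added to 0.5% at 4°C, and soluble protein was recovered as the supernatant at 21,000xg for 90 min. Channel-sum-equalised TMTpro 16plex LC-MS/MS quantified this protein. Each value, from duplicates, is a log-two fold change in thermal stability relative to solvent controls.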

Chain of UniProt P15260 (P15260 whole entry, looked up): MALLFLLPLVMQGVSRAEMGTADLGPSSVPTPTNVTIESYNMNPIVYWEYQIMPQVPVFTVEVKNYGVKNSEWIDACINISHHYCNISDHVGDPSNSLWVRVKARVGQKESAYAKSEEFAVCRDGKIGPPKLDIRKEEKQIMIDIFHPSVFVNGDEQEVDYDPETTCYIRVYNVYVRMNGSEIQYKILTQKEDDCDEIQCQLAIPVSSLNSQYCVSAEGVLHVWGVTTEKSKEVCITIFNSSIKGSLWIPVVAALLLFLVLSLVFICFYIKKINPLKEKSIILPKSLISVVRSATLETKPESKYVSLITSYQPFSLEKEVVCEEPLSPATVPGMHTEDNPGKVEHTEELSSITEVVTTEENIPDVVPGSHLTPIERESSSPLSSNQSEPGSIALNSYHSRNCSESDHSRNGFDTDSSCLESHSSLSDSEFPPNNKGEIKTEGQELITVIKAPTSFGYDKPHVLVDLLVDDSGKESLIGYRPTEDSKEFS
Chain of UniProt P49915 (P49915 whole entry, looked up): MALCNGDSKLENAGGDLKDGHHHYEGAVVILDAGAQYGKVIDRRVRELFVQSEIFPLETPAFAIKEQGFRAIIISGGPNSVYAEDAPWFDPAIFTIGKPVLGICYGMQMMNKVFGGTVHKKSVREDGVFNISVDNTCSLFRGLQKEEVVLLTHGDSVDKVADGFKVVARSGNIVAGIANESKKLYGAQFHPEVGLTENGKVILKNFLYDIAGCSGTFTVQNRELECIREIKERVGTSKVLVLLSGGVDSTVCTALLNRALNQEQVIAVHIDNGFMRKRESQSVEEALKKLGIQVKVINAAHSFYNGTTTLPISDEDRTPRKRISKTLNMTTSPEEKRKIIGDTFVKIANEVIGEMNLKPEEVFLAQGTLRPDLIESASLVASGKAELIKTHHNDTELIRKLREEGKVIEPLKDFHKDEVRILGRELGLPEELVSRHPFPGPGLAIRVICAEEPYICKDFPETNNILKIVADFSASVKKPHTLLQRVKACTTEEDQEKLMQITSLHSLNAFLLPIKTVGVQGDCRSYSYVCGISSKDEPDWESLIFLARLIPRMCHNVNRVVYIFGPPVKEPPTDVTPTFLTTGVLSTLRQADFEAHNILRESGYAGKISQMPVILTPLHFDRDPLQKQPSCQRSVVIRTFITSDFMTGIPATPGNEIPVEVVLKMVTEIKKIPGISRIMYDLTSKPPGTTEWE
Chain of UniProt Q9NPR9 (Q9NPR9 whole entry, looked up): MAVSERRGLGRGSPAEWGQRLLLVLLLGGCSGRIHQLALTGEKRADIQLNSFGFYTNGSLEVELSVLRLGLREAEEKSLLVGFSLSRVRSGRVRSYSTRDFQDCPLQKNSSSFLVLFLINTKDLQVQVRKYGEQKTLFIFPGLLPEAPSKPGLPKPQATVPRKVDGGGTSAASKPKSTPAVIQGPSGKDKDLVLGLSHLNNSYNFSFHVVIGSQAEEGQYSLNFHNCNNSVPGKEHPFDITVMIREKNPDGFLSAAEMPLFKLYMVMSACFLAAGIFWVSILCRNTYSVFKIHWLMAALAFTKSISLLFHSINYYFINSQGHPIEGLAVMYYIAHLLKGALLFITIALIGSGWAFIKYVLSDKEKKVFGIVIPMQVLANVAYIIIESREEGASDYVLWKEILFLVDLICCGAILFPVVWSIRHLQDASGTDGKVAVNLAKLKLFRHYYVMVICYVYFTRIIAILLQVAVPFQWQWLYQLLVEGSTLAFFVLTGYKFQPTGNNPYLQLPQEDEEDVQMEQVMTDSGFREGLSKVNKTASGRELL
Chain of UniProt P12081 (P12081 whole entry, looked up): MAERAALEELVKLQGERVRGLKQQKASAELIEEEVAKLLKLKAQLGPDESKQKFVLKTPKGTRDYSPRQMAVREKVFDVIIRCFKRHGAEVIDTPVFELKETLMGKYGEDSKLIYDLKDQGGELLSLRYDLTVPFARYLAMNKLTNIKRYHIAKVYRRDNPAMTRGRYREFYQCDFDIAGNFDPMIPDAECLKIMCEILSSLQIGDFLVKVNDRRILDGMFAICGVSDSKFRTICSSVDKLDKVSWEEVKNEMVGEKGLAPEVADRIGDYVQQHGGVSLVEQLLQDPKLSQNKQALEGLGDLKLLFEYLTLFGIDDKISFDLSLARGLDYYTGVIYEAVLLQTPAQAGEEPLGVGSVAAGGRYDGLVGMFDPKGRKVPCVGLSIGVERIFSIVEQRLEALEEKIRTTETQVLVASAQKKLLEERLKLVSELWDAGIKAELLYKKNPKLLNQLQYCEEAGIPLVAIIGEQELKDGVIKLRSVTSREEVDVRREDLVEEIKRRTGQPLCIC
Chain of UniProt Q13418 (Q13418 whole entry, looked up): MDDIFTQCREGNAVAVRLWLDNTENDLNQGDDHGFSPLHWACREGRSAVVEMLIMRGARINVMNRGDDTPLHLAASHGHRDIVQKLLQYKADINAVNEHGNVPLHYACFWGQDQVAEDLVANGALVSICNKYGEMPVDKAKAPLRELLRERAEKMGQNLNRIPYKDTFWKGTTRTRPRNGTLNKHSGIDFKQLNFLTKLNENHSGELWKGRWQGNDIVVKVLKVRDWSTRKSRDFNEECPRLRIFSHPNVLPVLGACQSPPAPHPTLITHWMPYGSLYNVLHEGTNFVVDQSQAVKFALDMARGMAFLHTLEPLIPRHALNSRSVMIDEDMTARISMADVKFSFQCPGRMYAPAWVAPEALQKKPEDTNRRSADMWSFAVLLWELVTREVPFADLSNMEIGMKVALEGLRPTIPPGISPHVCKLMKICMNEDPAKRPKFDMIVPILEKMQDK
Chain of UniProt P04792 (P04792 whole entry, looked up): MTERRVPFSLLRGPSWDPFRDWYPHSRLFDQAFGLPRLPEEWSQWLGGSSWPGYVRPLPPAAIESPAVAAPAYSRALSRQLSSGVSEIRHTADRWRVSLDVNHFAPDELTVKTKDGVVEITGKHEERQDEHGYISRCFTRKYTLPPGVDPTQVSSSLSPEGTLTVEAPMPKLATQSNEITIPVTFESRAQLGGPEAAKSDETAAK
Chain of UniProt Q9NWZ3 (Q9NWZ3 whole entry, looked up): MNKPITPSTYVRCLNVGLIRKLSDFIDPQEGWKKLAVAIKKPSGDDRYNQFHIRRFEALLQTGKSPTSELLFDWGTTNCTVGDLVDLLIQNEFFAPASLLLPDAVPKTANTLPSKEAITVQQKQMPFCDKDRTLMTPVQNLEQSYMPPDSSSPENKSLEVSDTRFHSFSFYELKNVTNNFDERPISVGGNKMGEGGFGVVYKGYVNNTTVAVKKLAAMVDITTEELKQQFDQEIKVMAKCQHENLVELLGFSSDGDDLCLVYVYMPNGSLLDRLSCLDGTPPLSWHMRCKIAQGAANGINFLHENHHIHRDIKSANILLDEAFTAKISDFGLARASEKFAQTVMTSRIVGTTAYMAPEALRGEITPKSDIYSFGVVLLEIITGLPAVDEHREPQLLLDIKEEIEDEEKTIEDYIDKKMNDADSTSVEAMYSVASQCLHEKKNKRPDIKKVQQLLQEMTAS
Chain of UniProt P78347 (P78347 whole entry, looked up): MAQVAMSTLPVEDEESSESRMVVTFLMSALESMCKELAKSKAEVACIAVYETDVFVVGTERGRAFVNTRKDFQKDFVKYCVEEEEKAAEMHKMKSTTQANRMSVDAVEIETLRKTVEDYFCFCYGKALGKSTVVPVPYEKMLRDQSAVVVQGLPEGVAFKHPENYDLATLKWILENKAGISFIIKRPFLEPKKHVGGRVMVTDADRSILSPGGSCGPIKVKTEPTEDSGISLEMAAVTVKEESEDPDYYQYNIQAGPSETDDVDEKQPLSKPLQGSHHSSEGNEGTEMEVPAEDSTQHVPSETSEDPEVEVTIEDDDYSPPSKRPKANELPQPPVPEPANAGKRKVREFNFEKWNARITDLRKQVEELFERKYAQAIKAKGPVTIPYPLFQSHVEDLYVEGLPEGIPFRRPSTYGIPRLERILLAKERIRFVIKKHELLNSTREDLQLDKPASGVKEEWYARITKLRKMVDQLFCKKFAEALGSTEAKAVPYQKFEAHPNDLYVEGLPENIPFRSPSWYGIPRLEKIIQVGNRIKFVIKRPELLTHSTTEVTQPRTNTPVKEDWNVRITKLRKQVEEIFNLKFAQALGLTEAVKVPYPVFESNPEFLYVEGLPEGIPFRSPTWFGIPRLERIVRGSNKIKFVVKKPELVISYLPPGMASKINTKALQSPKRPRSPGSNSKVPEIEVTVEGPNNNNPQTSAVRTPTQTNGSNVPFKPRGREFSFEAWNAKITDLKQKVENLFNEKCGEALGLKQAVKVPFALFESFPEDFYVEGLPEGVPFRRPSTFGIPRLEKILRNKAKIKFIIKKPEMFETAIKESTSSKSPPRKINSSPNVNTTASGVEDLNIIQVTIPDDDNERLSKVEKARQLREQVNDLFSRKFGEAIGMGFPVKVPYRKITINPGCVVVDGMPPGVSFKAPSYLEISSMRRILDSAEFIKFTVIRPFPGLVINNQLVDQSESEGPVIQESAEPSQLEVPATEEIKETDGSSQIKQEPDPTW
Chain of UniProt Q9H079 (Q9H079 whole entry, looked up): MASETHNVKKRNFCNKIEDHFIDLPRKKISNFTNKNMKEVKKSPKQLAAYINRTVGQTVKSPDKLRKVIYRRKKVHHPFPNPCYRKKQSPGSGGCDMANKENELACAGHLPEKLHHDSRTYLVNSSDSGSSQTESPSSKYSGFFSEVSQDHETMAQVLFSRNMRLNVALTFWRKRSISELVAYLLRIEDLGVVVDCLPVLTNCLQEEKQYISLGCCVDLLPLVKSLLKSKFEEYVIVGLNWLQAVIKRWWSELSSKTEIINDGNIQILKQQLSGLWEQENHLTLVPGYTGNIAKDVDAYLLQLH
Chain of UniProt Q6DN03 (Q6DN03 whole entry, looked up): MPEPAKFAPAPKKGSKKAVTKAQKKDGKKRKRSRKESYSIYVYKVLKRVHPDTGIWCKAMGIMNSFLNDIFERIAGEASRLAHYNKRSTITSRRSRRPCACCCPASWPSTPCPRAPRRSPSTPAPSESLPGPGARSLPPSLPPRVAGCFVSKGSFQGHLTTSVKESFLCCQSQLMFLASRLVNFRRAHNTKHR

Target | log2 fold change
IFNGR1 (UniProt P15260) | -0.08
GSTCD (UniProt Q8NEC7) | 0.01
GSTM4 (UniProt Q03013) | 0.008
GNB1 (UniProt P62873) | 0.019
HMGN4 (UniProt O00479) | 0.001
KATNBL1 (UniProt Q9H079) | 0.198
HNRNPAB isoform 3 (UniProt Q99729) | 0.006
IRF2BPL (UniProt Q9H1B7) | -0.069
HNRNPD isoform 3 (UniProt Q14103) | -0.002
HDAC3 (UniProt O15379) | -0.102
IGF2BP2 (UniProt Q9Y6M1) | 0.028
IRAK4 (UniProt Q9NWZ3) | -0.044
HSPB1 (UniProt P04792) | -0.006
HK2 (UniProt P52789) | -0.01
HAUS4 (UniProt Q9H6D7) | -0.021
GNB4 (UniProt Q9HAV0) | 0.048
GRK6 isoform 2 (UniProt P43250) | 0
ILK (UniProt Q13418) | -0.001

Target | log2 fold change
INPPL1 (UniProt O15357) | -0.026
HNRNPLL (UniProt Q8WVV9) | -0.008
GTF2I (UniProt P78347) | -0.008
GPR108 (UniProt Q9NPR9) | -0.088
GMPS (UniProt P49915) | -0.008
HIST2H2BC (UniProt Q6DN03) | 0.037
HARS (UniProt P12081) | 0.019
HNRNPUL2 (UniProt Q1KMD3) | 0.008
ISCA1 isoform 2 (UniProt Q9BUE6) | 0.026
HSPA8 (UniProt E9PN89) | 0.006
IMMT (UniProt Q16891) | -0.005
HAUS5 (UniProt O94927) | 0.006
IMPDH2 (UniProt P12268) | 0.029
HSD17B10 (UniProt Q99714) | 0.008
HK1 isoform 2 (UniProt P19367) | 0.007
HIST2H2AA3 (UniProt Q6FI13) | 0.058
HELQ (UniProt Q8TDG4) | 0.033
ICAM2 (UniProt P13598) | -0.016

compound: NC(=O)Nc1cc(-c2cccc(F)c2)sc1C(=O)N[C@H]1CCCNC1; assay: as above
How it was run: as §1

Target | log2 fold change
IFNGR1 (UniProt P15260) | 0.013
GSTCD (UniProt Q8NEC7) | 0.08
GSTM4 (UniProt Q03013) | -0.003
GNB1 (UniProt P62873) | -0.137
HMGN4 (UniProt O00479) | -0.019
KATNBL1 (UniProt Q9H079) | 0.158
HNRNPAB isoform 3 (UniProt Q99729) | 0
IRF2BPL (UniProt Q9H1B7) | -0.01
HNRNPD isoform 3 (UniProt Q14103) | 0.021
HDAC3 (UniProt O15379) | 0.038
IGF2BP2 (UniProt Q9Y6M1) | 0.06
IRAK4 (UniProt Q9NWZ3) | 0.413 (active)
HSPB1 (UniProt P04792) | 0.006
HK2 (UniProt P52789) | 0.048
HAUS4 (UniProt Q9H6D7) | 0.053
GNB4 (UniProt Q9HAV0) | -0.172
GRK6 isoform 2 (UniProt P43250) | 0.012
ILK (UniProt Q13418) | 0.097

Target | log2 fold change
INPPL1 (UniProt O15357) | 0.032
HNRNPLL (UniProt Q8WVV9) | 0.001
GTF2I (UniProt P78347) | 0.034
GPR108 (UniProt Q9NPR9) | -0.013
GMPS (UniProt P49915) | 0.001
HIST2H2BC (UniProt Q6DN03) | 0.016
HARS (UniProt P12081) | -0.019
HNRNPUL2 (UniProt Q1KMD3) | 0
ISCA1 isoform 2 (UniProt Q9BUE6) | -0.05
HSPA8 (UniProt E9PN89) | 0
IMMT (UniProt Q16891) | -0.007
HAUS5 (UniProt O94927) | 0.079
IMPDH2 (UniProt P12268) | 0.006
HSD17B10 (UniProt Q99714) | 0.013
HK1 isoform 2 (UniProt P19367) | 0.008
HIST2H2AA3 (UniProt Q6FI13) | 0.076
HELQ (UniProt Q8TDG4) | -0.013
ICAM2 (UniProt P13598) | -0.018

Source: the supplement of paper PMC10849652
